Screens: PubChem BioAssay, The Scripps Research Institute Molecular Screening Center
LEDGF integ inh – blocks HIV-1 LEDGF/p75-dependent DNA integration; TR-FRET IN-LEDGF/p75 DNA integration, Eu/Cy5; inhibition, % at 3.7 µM; 370,000 compounds, 0.64% hits; AID 743269;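 active = inhibition above the screen-wide mean plus 3 SD, cut at about 13% in these data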;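 also: signal is the Cy5 over europium emission ratio at 671 and 618 nm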
MBD2 inh – inhibitors of human MBD2 binding to methylated oligonucleotide; Q9UBB5; TR-FRET; inhibition, % at 4.4 µM; 370,000 compounds, 0.31% hits; AID 686964; in the data active = inhibition above about 13%
Target sequence (Q9UBB5 whole entry, looked up): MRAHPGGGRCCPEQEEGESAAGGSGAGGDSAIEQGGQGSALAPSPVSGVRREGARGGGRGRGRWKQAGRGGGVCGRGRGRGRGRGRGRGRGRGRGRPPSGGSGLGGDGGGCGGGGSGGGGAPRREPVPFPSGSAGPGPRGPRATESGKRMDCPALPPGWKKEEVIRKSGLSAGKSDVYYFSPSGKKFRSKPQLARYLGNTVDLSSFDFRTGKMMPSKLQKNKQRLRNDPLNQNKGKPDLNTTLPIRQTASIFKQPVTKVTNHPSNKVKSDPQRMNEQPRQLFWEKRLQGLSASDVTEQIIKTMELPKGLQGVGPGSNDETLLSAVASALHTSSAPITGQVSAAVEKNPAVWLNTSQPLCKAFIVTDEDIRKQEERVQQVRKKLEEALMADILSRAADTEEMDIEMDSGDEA
PRMT1 inh – blocks human protein arginine methyltransferase 1. recombinant PRMT1, activity-based probe fluorescence polarization. AID 652257. Q99873. inhibition, % at 2.79 µM. 370,000 compounds, 1.3% hits;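 active = inhibition above about 21% made by adding two undisclosed values, limit read from the data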
UHRF1 MBD2 ctr – UHRF1 methyl-DNA binding inhibition. Q96T88. UHRF1 binding to methylated oligo, TR-FRET. inhibition, % at 4.4 µM. 370,000 compounds, 0.75% hits. AID 687016; in the data active = inhibition above about 21%;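 also: UHRF1 SRA domain binding a hemimethylated CpG hairpin DNA probe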
Numbers stand for hits; n = inactive. An excerpt weighted towards active compounds, which were near 2.5% of everything screened.

SMILES	LEDGF integ inh	MBD2 inh	PRMT1 inh	UHRF1 MBD2 ctr
Cc1ccc(-c2csc(NC(=O)/C=C/c3ccco3)c2C(=O)O)cc1	n	n	n	31
O=C(c1ccc(F)cc1F)N1CCC(Oc2cccnc2)CC1	n	n	n	n
COC(=O)c1ccc(CSc2nc(-c3ccccc3)cs2)o1	n	n	n	21
CCCCCCn1c(=O)n2n(c1=O)[C@@H]1CN(S(=O)(=O)c3ccc(C)cc3)C[C@]1(O)[C@@H](OC(=O)NCC1CCCCC1)C2	n	n	n	23
Cc1ccc(C)c(S(=O)(=O)N2CCCOC2CNC(=O)C(=O)NC2CCCC2)c1 (stereo not given)	n	n	n	n
O=c1ccc2nc3ccccc3sc-2c1	n	n	22	n
C[C@H](CO)N1C[C@H](C)[C@@H](CN(C)C(=O)Nc2ccc(F)cc2)Oc2ccc(NS(C)(=O)=O)cc2C1=O	n	n	n	n
O=c1c(-c2ccc([N+](=O)[O-])cc2)coc2c(O)c(O)ccc12	n	n	38	n
CN(C)CCNC(=O)c1cccc2ccc(-c3ccc(-c4ccccc4)cc3)nc12	n	n	n	37.3
c1ccc(CNc2nc3ccccc3[nH]2)cc1	n	n	n	n
Cc1ccc(NS(=O)(=O)c2ccc3c(c2)NC(=O)CCS3)c(Br)c1	n	n	n	29.1
CO/N=C/C(=N\Nc1cc(OC)cc(OC)c1)C(=O)c1ccccc1	n	n	n	n
CC1(C)Cc2c(c(=S)nc(-c3ccccc3)n2CCOCCO)CO1	n	n	22	n
CC(O)(c1ccccc1)c1nc(-c2cccc(C(=O)O)c2)cs1 (stereo not given)	n	n	n	n
COc1ccccc1C1CC(c2cccs2)=Nc2ccccc2S1 (stereo not given)	n	n	81	n
COc1ccc(CNC(=O)COC(=O)c2nc3nc(C)cc(C)n3n2)cc1	n	n	n	n
CC(NC(=O)c1ccc(F)cc1)C1CC2CCC1C2 (stereo not given)	n	n	n	88
Cc1ccc(NNC(=O)c2ccno2)cc1Cl	n	n	n	n
O=C1CC(c2ccco2)CC(O)=C1C=Nc1ccccc1-c1ccccc1 (stereo not given)	n	n	n	n
N#Cc1c(NC(=O)c2ccccc2)sc2c1CCCCC2	n	n	n	n
Cc1oc(CC(C)C)cc1C(N)=O	n	n	n	26
CC(=O)Nc1ccc(NC(=S)NC(=O)/C=C/c2ccco2)cc1	n	n	21	n
COc1ccc(OC)c(NC(=O)Cn2c(=O)n(CC3CCCO3)c(=O)c3cc(OC)c(OC)cc32)c1 (stereo not given)	n	n	n	n
CC(C)C[C@H]1CN(CCCC[C@H]2CNC(=O)C(=O)N2CCc2ccc(O)cc2)C(=O)C(=O)N1CCc1ccccc1	n	n	n	n
CCOc1ccccc1NC(=O)COC(=O)C1CC1	n	n	n	23
SMILES	LEDGF integ inh	MBD2 inh	PRMT1 inh	UHRF1 MBD2 ctr
CC(=O)OCC(=O)C1(O)CCC2C3CCC4=CC(=O)CCC4(C)C3(F)C(O)CC21C (stereo not given)	n	n	n	n
O=C(O)c1cc(O)c2c(c1)C(=O)c1cccc(O)c1C2=O	n	n	32	n
COC(=O)CCC/C=C1/SCC(NC(=O)c2ccccc2)C1=O (stereo not given)	n	n	26	n
CN(CCc1ccccc1)C(=O)c1ccc(NC(=O)Cc2ccc(NC(=O)C3CCCN(C(=O)CCc4ccccc4)C3)cc2)cc1 (stereo not given)	n	n	n	37
Cc1ccc(C2NC(=S)N3C(c4ccc(C)cc4)NC(=S)N23)cc1 (stereo not given)	n	n	22	n
COc1ccc(C2NC(=S)NC3=C2CCCC3=C2SCCS2)cc1 (stereo not given)	n	n	n	n
O=S(=O)(c1ccccc1)c1nc(-c2ccccc2Cl)oc1NCCN1CCOCC1	n	n	n	n
Cc1ccc2c(c1)N(CCC(=O)NC1CCCCC1)C(=O)CO2	n	n	n	22
CC(c1ccccc1C(=O)O)c1cc(F)cc2ccccc12 (stereo not given)	n	n	n	n
COC1=C(Br)C(=O)c2ncccc2C1=O	15	n	n	n
Cc1ncc(CO)c(/C=N/NC(=O)c2cc(Br)ccc2O)c1O	n	n	n	24
CCCc1cc(=O)oc2c(C)c(OC3CCCCC3=O)ccc12 (stereo not given)	n	n	n	n
O=C(c1cc(COc2ccc(F)cc2Cl)on1)N1CCCC(c2ccccc2)C1 (stereo not given)	n	n	n	n
